What all share (test): DAPPL (digital affinity profiling via proximity ligation, sequencing); 10 mM Tris-HCl pH 7.5, 50 mM NaCl, 1 mM DTT, 4% glycerol, room temperature, 30 min; GST-TFs on glutathione beads, 16-mer random dsDNA library, 0.1% formaldehyde crosslink after washing; high values mean tight binding
One test concerns the target T1, FEV (Homo sapiens, UniProt Q99581 1-238).
T1 sequence: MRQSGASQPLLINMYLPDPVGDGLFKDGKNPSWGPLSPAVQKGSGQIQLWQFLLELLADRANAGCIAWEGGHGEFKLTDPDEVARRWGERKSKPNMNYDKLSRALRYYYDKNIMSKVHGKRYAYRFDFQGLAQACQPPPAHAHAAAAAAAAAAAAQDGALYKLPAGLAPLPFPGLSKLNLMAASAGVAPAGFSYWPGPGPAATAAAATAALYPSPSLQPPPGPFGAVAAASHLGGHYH
Particulars: protein: recombinant; tags: N-terminal GST; dsDNA, one strand shown. The method, boiled down: (§1)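 Binding signal is each hexamer's read frequency for a factor divided by its frequency in the tag-only sample. The factors were GST-fused human transcription factors from yeast, captured on glutathione beads, DNA-barcoded and pooled with that sample. Pools were incubated with 200 nmole of a random double-stranded 16-mer DNA library in Tris/NaCl/DTT/glycerol buffer at room temperature for 30 min, then washed, crosslinked with 0.1% formaldehyde, proximity-ligated with BsaI/T4 ligase (1 h, 37 °C), PCR-amplified and sequenced on an Illumina NextSeq500.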

In the next test the target is ETV5 (Homo sapiens, UniProt P41161 1-510). As to conditions: protein: recombinant; tags: N-terminal GST; dsDNA, one strand shown. In a few lines:
as §1

The target in the next test is HSF1 (Homo sapiens, UniProt Q00613 1-529). Particulars: protein: recombinant; tags: N-terminal GST; chain copies: 3; dsDNA, one strand shown. The method, boiled down:
as §1

For a further test, the target named is T2, SPIC (Homo sapiens, UniProt Q8N5J4 1-248).
T2 sequence: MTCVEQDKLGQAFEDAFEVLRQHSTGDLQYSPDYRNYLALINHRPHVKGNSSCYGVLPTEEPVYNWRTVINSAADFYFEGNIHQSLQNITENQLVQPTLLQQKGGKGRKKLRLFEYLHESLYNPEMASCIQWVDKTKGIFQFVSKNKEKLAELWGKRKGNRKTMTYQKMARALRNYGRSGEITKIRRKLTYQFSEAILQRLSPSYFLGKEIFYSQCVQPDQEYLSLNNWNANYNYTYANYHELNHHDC
As to conditions: protein: recombinant; tags: N-terminal GST; dsDNA, one strand shown. The method, boiled down:
as §1

In the next test the target is ELF4 (Homo sapiens, UniProt Q99607 1-663). As to conditions: protein: recombinant; tags: N-terminal GST; dsDNA, one strand shown. The method, boiled down: as §1
A further test deals with T3, ELK4 (Homo sapiens, UniProt P28324-2 1-405).
T3 sequence: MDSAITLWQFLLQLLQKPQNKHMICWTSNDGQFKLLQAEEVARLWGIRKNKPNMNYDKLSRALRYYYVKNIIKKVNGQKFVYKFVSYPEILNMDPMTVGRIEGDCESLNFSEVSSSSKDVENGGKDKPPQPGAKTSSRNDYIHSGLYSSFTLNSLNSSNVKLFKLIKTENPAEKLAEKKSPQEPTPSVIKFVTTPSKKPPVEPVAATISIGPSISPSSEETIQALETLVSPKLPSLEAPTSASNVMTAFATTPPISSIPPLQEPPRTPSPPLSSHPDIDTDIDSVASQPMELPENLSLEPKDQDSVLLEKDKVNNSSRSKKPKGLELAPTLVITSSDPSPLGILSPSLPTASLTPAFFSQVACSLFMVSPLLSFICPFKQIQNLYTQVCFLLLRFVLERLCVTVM
Particulars: protein: recombinant; tags: N-terminal GST; dsDNA, one strand shown. In a few lines: as §1

The next test deals with T4, ETV2 (Homo sapiens, UniProt O00321 1-342).
T4 sequence: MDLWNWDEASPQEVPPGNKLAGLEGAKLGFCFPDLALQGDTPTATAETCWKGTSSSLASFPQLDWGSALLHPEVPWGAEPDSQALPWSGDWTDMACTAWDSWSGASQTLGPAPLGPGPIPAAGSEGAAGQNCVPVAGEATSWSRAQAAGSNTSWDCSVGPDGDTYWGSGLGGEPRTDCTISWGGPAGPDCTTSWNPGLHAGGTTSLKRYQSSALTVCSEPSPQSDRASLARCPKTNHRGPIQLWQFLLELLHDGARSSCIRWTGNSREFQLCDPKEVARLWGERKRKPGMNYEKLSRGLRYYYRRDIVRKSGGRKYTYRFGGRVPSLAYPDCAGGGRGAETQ
As to conditions: protein: recombinant; tags: N-terminal GST; dsDNA, one strand shown. In a few lines: as §1

Another test deals with T5, ELF3 (Homo sapiens, UniProt P78545 1-371).
T5 sequence: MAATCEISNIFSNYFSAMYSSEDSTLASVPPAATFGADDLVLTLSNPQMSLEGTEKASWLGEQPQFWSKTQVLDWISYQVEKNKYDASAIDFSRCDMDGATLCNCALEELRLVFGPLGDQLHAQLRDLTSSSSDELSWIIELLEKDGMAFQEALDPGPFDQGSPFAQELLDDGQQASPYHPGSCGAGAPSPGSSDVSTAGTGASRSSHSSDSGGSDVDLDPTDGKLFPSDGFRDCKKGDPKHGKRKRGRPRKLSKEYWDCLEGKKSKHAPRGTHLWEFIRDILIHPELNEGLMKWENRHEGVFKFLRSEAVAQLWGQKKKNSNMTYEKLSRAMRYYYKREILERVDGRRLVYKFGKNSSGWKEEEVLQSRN
As to conditions: protein: recombinant; tags: N-terminal GST; dsDNA, one strand shown. In a few lines: as §1

The target in the next test is CRX (Homo sapiens, UniProt O43186 1-299). As to conditions: protein: recombinant; tags: N-terminal GST; dsDNA, one strand shown. In a few lines:
as §1

Another test concerns the target ETV1 (Homo sapiens, UniProt P50549 1-477). As to conditions: protein: recombinant; tags: N-terminal GST; dsDNA, one strand shown. The method, boiled down:
as §1

The target in another test is T6, ERF (Homo sapiens, UniProt P50548 1-548).
T6 sequence: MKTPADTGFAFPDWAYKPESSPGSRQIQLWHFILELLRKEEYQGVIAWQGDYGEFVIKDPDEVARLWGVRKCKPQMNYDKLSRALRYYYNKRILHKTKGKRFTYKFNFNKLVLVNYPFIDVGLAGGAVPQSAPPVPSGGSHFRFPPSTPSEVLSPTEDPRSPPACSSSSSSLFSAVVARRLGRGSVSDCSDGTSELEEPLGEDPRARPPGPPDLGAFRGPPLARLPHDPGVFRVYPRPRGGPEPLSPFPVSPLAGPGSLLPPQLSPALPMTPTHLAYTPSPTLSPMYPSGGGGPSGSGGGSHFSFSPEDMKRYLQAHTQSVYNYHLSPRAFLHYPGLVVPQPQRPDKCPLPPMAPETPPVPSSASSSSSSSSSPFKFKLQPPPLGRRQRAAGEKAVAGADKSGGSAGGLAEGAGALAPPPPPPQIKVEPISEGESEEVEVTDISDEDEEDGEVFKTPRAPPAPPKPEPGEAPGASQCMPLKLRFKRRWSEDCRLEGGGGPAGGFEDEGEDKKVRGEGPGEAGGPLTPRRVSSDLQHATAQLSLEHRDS
Particulars: protein: recombinant; tags: N-terminal GST; dsDNA, one strand shown. In a few lines: as §1

A further test addresses T7, ETV3L (Homo sapiens, UniProt Q6ZN32 1-361).
T7 sequence: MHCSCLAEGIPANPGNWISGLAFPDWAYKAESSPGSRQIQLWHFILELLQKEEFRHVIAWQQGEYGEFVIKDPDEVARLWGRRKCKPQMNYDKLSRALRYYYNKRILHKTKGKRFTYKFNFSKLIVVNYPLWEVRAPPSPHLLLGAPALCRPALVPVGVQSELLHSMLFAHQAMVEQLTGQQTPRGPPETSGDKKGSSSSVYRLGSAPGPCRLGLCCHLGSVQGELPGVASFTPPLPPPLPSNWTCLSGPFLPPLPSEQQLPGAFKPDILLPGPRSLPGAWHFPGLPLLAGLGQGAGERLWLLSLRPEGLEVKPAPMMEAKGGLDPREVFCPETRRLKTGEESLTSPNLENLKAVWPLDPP
As to conditions: protein: recombinant; tags: N-terminal GST; dsDNA, one strand shown. In a few lines: as §1

A further test has as its target T8, ETS2 (Homo sapiens, UniProt P15036 1-469).
T8 sequence: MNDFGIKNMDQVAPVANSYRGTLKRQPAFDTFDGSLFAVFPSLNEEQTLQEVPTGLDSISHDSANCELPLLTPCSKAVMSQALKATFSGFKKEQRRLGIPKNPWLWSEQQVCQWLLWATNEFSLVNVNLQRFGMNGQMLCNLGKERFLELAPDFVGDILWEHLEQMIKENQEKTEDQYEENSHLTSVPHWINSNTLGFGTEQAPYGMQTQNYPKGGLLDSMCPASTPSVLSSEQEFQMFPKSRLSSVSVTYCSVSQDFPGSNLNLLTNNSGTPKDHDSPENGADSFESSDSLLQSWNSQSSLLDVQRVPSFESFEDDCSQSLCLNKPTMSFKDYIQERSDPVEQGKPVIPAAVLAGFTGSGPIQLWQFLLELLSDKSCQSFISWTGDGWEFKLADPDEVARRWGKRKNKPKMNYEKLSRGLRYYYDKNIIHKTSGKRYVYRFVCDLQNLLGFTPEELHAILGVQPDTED
As to conditions: protein: recombinant; tags: N-terminal GST; dsDNA, one strand shown. In a few lines:
as §1

The target of another test is T9, SPDEF (Homo sapiens, UniProt O95238 1-335).
T9 sequence: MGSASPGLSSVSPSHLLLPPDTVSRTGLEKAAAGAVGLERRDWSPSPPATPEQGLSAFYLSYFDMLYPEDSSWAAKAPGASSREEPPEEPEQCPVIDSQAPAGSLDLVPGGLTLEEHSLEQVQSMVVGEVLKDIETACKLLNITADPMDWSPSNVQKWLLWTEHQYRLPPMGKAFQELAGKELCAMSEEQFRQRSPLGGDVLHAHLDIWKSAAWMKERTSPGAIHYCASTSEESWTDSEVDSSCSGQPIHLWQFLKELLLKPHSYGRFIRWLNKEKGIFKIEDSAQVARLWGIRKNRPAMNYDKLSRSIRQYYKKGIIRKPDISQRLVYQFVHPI
As to conditions: protein: recombinant; tags: N-terminal GST; dsDNA, one strand shown. In a few lines:
as §1

Another test concerns the target T10, ETV7 (Homo sapiens, UniProt Q9Y603 1-341).
T10 sequence: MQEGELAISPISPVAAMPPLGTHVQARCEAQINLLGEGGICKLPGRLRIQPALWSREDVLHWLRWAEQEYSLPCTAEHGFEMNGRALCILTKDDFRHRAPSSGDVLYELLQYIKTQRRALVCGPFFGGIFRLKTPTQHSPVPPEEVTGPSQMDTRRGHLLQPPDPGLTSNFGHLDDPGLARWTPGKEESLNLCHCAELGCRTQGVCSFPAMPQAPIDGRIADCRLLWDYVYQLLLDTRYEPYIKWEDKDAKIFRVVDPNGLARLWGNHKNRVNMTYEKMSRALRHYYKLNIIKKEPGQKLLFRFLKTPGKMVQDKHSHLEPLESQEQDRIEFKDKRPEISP
Particulars: protein: recombinant; tags: N-terminal GST; dsDNA, one strand shown. The method, boiled down:
as §1

The target in the next test is T11, ELF5 (Homo sapiens, UniProt Q9UKW6-2 1-255).
T11 sequence: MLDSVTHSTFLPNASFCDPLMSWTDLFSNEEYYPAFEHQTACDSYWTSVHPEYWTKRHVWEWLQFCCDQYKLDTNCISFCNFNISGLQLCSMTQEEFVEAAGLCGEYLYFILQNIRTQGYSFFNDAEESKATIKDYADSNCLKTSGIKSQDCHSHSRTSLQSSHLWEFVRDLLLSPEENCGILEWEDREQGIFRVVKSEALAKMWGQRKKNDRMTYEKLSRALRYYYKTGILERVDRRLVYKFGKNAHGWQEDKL
Particulars: protein: recombinant; tags: N-terminal GST; dsDNA, one strand shown. In a few lines: as §1

The next test has as its target T12, ETV3 (Homo sapiens, UniProt P41162-2 1-143).
T12 sequence: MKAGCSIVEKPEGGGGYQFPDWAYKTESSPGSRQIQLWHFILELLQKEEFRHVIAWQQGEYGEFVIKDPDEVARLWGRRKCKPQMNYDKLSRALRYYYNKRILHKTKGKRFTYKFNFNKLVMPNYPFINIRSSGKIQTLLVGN
As to conditions: protein: recombinant; tags: N-terminal GST; dsDNA, one strand shown. The method, boiled down: as §1

The next test concerns the target ETV6 (Homo sapiens, UniProt P41212 1-452). As to conditions: protein: recombinant; tags: N-terminal GST; dsDNA, one strand shown. In a few lines: as §1

These results are taken from publication PMC7862700, “An all-to-all approach to the identification of sequence-specific readers for epigenetic DNA modifications on cytosine”.

ETV5, sequence (P41161 whole entry): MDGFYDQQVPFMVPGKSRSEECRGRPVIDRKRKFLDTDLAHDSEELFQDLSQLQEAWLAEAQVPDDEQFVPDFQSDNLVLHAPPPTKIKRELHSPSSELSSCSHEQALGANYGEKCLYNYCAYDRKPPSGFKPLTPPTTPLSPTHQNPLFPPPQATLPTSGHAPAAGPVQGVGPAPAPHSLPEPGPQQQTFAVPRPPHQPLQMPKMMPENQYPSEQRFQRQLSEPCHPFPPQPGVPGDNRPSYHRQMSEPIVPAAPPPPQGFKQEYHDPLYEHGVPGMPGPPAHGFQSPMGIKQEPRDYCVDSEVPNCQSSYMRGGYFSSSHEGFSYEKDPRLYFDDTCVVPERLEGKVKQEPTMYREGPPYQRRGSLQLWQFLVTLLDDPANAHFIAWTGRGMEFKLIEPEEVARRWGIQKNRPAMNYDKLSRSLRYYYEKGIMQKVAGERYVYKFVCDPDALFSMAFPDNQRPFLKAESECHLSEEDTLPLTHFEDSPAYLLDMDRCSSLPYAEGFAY
ELF4, sequence (Q99607 whole entry): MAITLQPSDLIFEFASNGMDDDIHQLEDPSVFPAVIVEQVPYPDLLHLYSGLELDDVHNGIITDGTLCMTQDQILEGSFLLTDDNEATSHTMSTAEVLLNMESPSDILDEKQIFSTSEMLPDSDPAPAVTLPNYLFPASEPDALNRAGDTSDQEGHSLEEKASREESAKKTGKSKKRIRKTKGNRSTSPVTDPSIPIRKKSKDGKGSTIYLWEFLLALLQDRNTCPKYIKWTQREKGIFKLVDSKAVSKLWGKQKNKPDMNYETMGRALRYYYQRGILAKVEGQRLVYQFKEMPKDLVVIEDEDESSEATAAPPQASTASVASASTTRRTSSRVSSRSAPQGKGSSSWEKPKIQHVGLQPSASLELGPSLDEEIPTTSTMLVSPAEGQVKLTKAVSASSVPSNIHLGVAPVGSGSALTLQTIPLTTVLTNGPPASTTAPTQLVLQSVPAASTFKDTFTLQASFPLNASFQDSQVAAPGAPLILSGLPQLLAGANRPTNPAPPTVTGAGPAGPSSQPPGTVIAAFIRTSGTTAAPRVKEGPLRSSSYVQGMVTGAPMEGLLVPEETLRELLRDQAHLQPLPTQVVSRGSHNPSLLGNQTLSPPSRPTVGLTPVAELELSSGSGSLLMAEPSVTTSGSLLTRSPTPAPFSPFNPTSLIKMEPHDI
CRX, sequence (O43186 whole entry): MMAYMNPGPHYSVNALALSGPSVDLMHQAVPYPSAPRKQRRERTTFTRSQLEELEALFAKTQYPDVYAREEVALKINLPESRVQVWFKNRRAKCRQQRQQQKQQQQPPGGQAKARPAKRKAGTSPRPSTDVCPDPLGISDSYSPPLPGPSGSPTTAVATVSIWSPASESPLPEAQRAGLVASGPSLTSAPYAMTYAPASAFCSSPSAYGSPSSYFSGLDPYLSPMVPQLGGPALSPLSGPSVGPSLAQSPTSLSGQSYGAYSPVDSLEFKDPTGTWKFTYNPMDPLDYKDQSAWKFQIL
ETV1, sequence (P50549 whole entry): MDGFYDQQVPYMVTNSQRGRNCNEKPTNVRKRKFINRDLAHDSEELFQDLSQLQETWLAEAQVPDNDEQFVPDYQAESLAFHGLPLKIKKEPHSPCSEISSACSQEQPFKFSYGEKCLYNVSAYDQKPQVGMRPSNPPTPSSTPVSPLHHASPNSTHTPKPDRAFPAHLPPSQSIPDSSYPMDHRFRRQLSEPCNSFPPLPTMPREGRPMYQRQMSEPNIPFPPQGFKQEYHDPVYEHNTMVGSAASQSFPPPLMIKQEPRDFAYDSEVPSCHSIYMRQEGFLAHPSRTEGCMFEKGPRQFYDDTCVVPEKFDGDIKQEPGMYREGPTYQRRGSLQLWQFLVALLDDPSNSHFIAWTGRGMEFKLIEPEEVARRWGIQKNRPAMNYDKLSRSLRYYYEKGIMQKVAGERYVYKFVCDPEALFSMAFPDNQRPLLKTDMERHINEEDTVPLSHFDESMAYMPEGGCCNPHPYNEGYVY
ETV6, sequence (P41212 whole entry): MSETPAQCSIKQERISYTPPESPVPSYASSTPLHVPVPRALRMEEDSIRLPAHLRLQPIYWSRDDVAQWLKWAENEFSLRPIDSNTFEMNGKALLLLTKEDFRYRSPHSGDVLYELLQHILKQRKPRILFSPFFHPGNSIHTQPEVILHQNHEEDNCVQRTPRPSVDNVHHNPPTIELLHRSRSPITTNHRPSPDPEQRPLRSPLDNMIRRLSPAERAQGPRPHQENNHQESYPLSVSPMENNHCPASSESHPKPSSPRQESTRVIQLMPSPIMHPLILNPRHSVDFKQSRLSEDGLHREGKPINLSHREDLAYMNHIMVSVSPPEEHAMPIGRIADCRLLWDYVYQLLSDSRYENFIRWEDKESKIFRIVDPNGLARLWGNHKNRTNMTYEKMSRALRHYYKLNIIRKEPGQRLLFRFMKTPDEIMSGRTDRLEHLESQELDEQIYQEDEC
HSF1, sequence (Q00613 whole entry): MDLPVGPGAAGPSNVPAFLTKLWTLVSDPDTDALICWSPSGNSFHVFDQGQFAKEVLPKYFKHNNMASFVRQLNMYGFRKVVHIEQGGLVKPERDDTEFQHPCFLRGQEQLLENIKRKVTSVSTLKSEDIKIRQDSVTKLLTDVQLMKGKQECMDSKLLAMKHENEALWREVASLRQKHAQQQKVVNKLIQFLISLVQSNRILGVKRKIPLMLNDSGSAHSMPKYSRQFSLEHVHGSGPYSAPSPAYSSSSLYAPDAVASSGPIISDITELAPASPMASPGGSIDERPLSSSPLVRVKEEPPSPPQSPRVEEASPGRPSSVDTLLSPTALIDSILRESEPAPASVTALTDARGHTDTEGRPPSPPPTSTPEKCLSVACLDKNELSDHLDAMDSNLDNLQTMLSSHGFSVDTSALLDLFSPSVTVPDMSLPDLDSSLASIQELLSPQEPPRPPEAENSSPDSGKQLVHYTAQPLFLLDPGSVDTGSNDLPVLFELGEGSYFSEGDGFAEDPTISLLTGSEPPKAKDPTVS

For the sequence AACCCG, the binding signal in the test with FEV is 1.44 fold enrichment (6-mer frequency, TF over GST control); with ETV5, 1.51 fold enrichment (6-mer frequency, TF over GST control); with HSF1 it was 1.07 fold enrichment (6-mer frequency, TF over GST control); with SPIC, 1.47 fold enrichment (6-mer frequency, TF over GST control); with ELF4, 1.51 fold enrichment (6-mer frequency, TF over GST control); with ELK4, 1.26 fold enrichment (6-mer frequency, TF over GST control). The binding signal was 1.47 fold enrichment (6-mer frequency, TF over GST control) with ETV2; 1.6 fold enrichment (6-mer frequency, TF over GST control) with ELF3; 1.2 fold enrichment (6-mer frequency, TF over GST control) with CRX; 1.58 fold enrichment (6-mer frequency, TF over GST control) with ETV1; 1.42 fold enrichment (6-mer frequency, TF over GST control) with ERF; 1.34 fold enrichment (6-mer frequency, TF over GST control) with ETV3L. Also, the binding signal with ETS2 is 1.45 fold enrichment (6-mer frequency, TF over GST control); in the test with SPDEF, 1.63 fold enrichment (6-mer frequency, TF over GST control); with ETV7, 1.47 fold enrichment (6-mer frequency, TF over GST control); in the test with ELF5, 1.52 fold enrichment (6-mer frequency, TF over GST control); in the test with ETV3, 1.57 fold enrichment (6-mer frequency, TF over GST control); in the test with ETV6, 1.5 fold enrichment (6-mer frequency, TF over GST control).
